Sampled rows, rich in hits. Any-hit rate of the full collection: about 2.9%.
TAG inh = inhibitors of triacylglycerol accumulation, primary screen, cell-based, uHTS, fluorescence, H9c2 | inhibition, % at 12.5 µM | hit rate 0.66% among 230,000 | H9c2 cells, Nile Red lipid (TAG) fluorescence; cells loaded with 200 µM oleic acid | AID 651582, 2012;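 active = pattern-corrected inhibition of lipid staining of at least 50% with the nuclear-stain viability signal not falling by more than 50%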
Cardio protect = cardioprotection against H2O2-induced cell death, primary screen, uHTS, H9c2 cells, ATPLite luminescence. hit rate 0.63% among 360,000. protection from H2O2 cell death, % at 20 µM. AID 588492, 2011. H9c2 cardiomyocytes, H2O2 injury protection, 2 h;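 active = compounds giving at least 50% protection of heart cells from peroxide-induced death in the single-dose screen, raw or plate-pattern-corrected value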
APOBEC3G inh = APOBEC3G DNA deaminase inhibitors, primary screen, biochemical, fluorescence, single-stranded DNA substrate, uHTS. DNA dC->dU-editing enzyme APOBEC-3G (Homo sapiens), Q9HC16. inhibition, % at 20 µM. recombinant A3G, ssDNA deamination FAM/TAMRA fluorescence. hit rate 0.28% among 330,000;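 active = inhibition of at least 40% at 20 µM, with no more than 30% in the related APOBEC3A deaminase screen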
Target sequence (Q9HC16 whole entry, looked up): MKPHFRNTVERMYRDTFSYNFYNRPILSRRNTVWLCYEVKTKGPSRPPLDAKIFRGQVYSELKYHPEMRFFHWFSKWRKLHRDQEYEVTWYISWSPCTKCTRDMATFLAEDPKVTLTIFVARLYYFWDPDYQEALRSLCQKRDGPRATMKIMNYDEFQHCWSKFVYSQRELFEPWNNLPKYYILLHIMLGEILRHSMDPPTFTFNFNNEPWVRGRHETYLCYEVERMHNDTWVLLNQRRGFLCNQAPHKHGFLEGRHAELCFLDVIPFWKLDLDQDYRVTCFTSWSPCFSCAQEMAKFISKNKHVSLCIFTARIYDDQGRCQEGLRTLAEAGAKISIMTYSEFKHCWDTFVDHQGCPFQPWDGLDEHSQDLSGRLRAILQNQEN
APOBEC3A inh = APOBEC3A ssDNA deaminase inhibitors, primary screen, selectivity assay for APOBEC3G inhibitor project, biochemical, FAM/TAMRA oligo cleavage fluorescence | DNA dC->dU-editing enzyme APOBEC-3A (Homo sapiens), P31941 | recombinant A3A, FAM/TAMRA ssDNA deamination fluorescence | inhibition, % at 20 µM | hit rate 0.41% among 330,000 | AID 493011, 2011;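 active = at least 40% inhibition at 20 µM here, with at most 30% in a related deaminase screen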
Target sequence (P31941 whole entry, looked up): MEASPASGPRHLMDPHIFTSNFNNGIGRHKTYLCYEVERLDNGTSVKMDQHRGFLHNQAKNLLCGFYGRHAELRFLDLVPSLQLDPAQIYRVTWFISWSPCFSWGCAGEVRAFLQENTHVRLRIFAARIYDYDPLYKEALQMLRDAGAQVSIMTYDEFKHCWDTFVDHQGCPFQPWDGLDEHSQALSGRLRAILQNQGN
NadD block = inhibitors of S. aureus NadD, primary screen, biochemical, colorimetric, uHTS. Nicotinate-nucleotide adenylyltransferase NadD (Staphylococcus aureus N315). purified NadD enzyme, colorimetric absorbance read-out. inhibition, % at 20 µM. hit rate 0.78% among 360,000; in the data active = inhibition above about 26%
PfGluPho inh = PfG6PD enzyme inhibitors, primary screen, biochemical, fluorescence intensity, uHTS | glucose-6-phosphate dehydrogenase-6-phosphogluconolactonase (Plasmodium falciparum 3D7) | PfGluPho enzyme, NADPH resazurin-diaphorase fluorescence | inhibition, % at 20 µM | hit rate 0.78% among 350,000;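 active = inhibition reaching at least a set limit at 20 µM in the primary screen, cut at about 59% in these data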
PfGluPho conf = PfG6PD inhibitors, hit retest, confirmation, biochemical, fluorescence intensity, single concentration | shares compounds with PfGluPho inh | recombinant PfGluPho, NADPH-diaphorase-resazurin fluorescence | inhibition, % at 20 µM | hit rate 34% among 2,400;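 active = inhibition of at least 50% at 20 µM in any single replicate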
Diaph ctr 10uM = diaphorase inhibitors and chemical oxidizers, confirmation, counter-screen for P. falciparum G6PD inhibitor project, biochemical, fluorescence intensity, 10 µM NADPH; shares compounds with PfGluPho inh; diaphorase-coupled resazurin reduction, NADPH 10 uM; inhibition, % at 20 µM; hit rate 39% among 820;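 active = average inhibition reaching 50% or more with the compound at 20 µM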;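 note: resorufin red fluorescence formed as diaphorase reduces resazurin using NADPH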
Diaph ctr 30uM = diaphorase inhibitors and chemical oxidizers, confirmation, counter-screen for P. falciparum G6PD inhibitor project, biochemical, fluorescence intensity, 30 µM NADPH. inhibition, % at 20 µM. hit rate 29% among 820. shares compounds with PfGluPho inh. AID 504863, 2011. Diaphorase/resazurin coupled assay, resorufin fluorescence;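 active = inhibition averaging 50% or more, tested at 20 µM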
Hits are given with their value; i = inactive; nt = not tested or not shown.

SMILES	TAG inh	Cardio protect	APOBEC3G inh	APOBEC3A inh	NadD block	PfGluPho inh	PfGluPho conf	others
O=C1NC[C@@H](CCCCN2CCN(Cc3ccccc3)C(=O)C2=O)N(CCC2CCCCC2)C1=O	nt	nt	nt	nt	i	nt	nt
O=C(Nc1ccccn1)c1cc2ccccc2cc1O	nt	i	i	i	i	67	i
C=CCOc1c(Cl)cc(CNc2ccc(N(C)C)cc2)cc1OC	nt	i	i	i	i	79	51	Diaph ctr 10uM=i;Diaph ctr 30uM=i
O=C1Nc2ccccc2Nc2ccccc21	nt	i	i	i	i	i	nt
COC(=O)c1ccc2nc(-c3ccc4c(c3)OCO4)cn2c1	i	i	i	i	i	i	nt
Cc1ccc(S(=O)(=O)Nc2ccc(N3CCOCC3)cc2)cc1	nt	i	i	i	i	i	nt
O=C1COc2ccc(C(=O)COC(=O)/C=C/c3ccc(Br)o3)cc2N1	i	i	i	i	i	i	nt
CCn1cc(C(=O)NCCCN(CC(C)C)CC(C)C)c(=O)c2cc(S(=O)(=O)N(C)C3CCCCC3)ccc21	nt	i	i	i	i	i	nt
NC(N)=NS(=O)(=O)c1ccc(NC(=S)NC(=O)c2ccncc2)cc1	nt	i	i	i	i	i	nt
CC1CCc2[nH]c3ccc(C(=O)N(C)CC(=O)Nc4ccccc4C(F)(F)F)cc3c2C1 (stereo unspecified)	i	i	i	i	i	110	63	Diaph ctr 10uM=53;Diaph ctr 30uM=i
C=CCOc1ccc2c(c1)c(=O)cc(C(=O)O)n2CC	i	i	i	i	i	i	nt
O=C(NCC1CCCO1)c1cccc(S(=O)(=O)Nc2ccccc2Cl)c1 (stereo unspecified)	i	i	nt	nt	i	i	nt
CC(C)C1=CC(=Nc2ccc(S(N)(=O)=O)cc2)C=C(C(C)C)C1=O	i	i	i	i	i	75.6	i
Cc1ccccc1NC(=S)NCc1ccc2c(c1)cc(C)n2C	i	i	i	i	i	i	nt
Cc1ccc(NC(=O)c2sc3nc(CCl)[nH]c(=O)c3c2C)c(C)c1	i	i	nt	nt	i	i	nt
COc1ccc(-c2csc(NC(=O)c3ccccc3F)c2C(=O)O)cc1	nt	i	i	i	i	i	nt
Cc1ccc(CNC(=S)NC2CCCCC2)cc1	nt	i	i	i	i	i	nt
CCN(CC)c1nc(N)nc(NS(=O)(=O)c2ccc(Cl)cc2)n1	i	i	i	i	i	66.6	57.1	Diaph ctr 10uM=54.5;Diaph ctr 30uM=i
Cc1ccc(S(=O)(=O)Nc2ccccc2-c2ccccc2)cc1	i	i	i	i	i	76.4	i
Cn1c(=O)[nH]c(=O)c2c1nc(SCCN1CCCCC1)n2CCCc1ccccc1	i	i	i	i	i	77	63	Diaph ctr 10uM=i;Diaph ctr 30uM=i
COc1ccccc1C(=O)N=c1sc2c(C)ccc(OC)c2n1C	i	i	i	i	i	63	i
CCN(CC)CCCNc1ccc2ncn3c4ccc(O)cc4c(=O)c1c23	i	i	nt	nt	i	79.9	i
COc1ccc(CN2C=C3C(=O)C(C)(OC(=O)C4CCCC4)C(=O)C=C3C=C2c2ccsc2)cc1 (stereo unspecified)	i	i	i	i	i	66.6	i
CCN(C(=O)CN1CCN(c2ccc(O)cc2)CC1)c1c(N)n(Cc2ccccc2)c(=O)[nH]c1=O	i	i	i	i	i	73	i
CCOC(=O)Cc1cc(=O)n2[nH]c(C(C)(C)C)cc2n1	i	i	i	i	i	77.9	75.5	Diaph ctr 10uM=64.1;Diaph ctr 30uM=i
SMILES	TAG inh	Cardio protect	APOBEC3G inh	APOBEC3A inh	NadD block	PfGluPho inh	PfGluPho conf	others
Cc1cccc(-n2nc3c(c2NC(=O)c2ccco2)CS(=O)C3)c1C (stereo unspecified)	i	i	i	i	i	i	nt
N#CCC(=O)N/N=C/c1ccc(Sc2nc3ccccc3s2)o1	i	i	i	i	i	67.6	i
Nn1c(CSc2nc3ccccc3o2)nnc1CSc1nc2ccccc2o1	i	i	i	i	i	87	60	Diaph ctr 10uM=56;Diaph ctr 30uM=i
C/C=C/C=N/NC(=O)CN(c1ccc(Br)cc1)S(=O)(=O)c1ccccc1	nt	i	i	i	i	i	nt
CCOc1cccc(CNc2ccc(O)cc2)c1OCc1ccc(Cl)cc1	i	i	i	i	i	69.7	i
O=[N+]([O-])c1ccccc1C1Nc2cccc3cccc(c23)N1	i	i	i	i	i	67.4	i
CC(=O)Nc1cc(C(C)(C)C)c(O)c(C(C)(C)C)c1	nt	i	i	i	i	81.2	i
CC(NC(=O)c1ccccc1F)c1nnc(SCC(=O)NC2CCCC2)n1C (stereo unspecified)	nt	i	i	i	i	i	nt
CCOCCCNC(=O)/C(C#N)=C/c1ccc([N+](=O)[O-])o1	i	i	i	i	i	83.6	73.9	Diaph ctr 10uM=62.7;Diaph ctr 30uM=70.6
CCc1ccn2cc(-c3ccc4c(c3)OCO4)nc2c1	i	i	i	i	i	65	i
CC(NC(=O)COc1ncnc2cc([N+](=O)[O-])ccc12)c1ccccc1 (stereo unspecified)	nt	i	i	i	i	i	nt
Cc1cccc(NC2SC(=O)N(CC(=O)O)C2=O)c1 (stereo unspecified)	nt	i	i	i	i	i	nt
CNC(=S)N=Nc1c(O)[nH]c2ccc(C(C)C)cc12	nt	i	nt	nt	i	i	nt
CCOc1ccc2nc3cc(NCc4ccc(OC)cc4)ccc3c(N)c2c1	nt	i	i	i	46.8	67.2	i
N#Cc1c(N2CCCC2)nc(N)c2c(N)nc(N3CCCC3)cc12	i	i	i	i	i	106.8	i
CCCCCCOC(=O)CC1CC(C(C)=O)C1(C)C (stereo unspecified)	i	i	nt	nt	i	i	nt
CCCN1CCN(CCCNC(=O)c2cc3c(=O)n(C)c4ccccc4c3n2C)CC1	i	i	nt	nt	i	i	nt
CCOC(=O)c1c(-c2cc(OC)c(OC)c(OC)c2)csc1NC(=O)c1ccccc1	i	i	nt	nt	i	i	nt
O=C(Nc1cc(Cl)ccc1Cl)c1noc2c1CCCC2	i	i	i	i	i	i	nt
